In experiment [1] the target is T1, Aspartate--tRNA(Asp/Asn) ligase (Mycobacterium tuberculosis (strain ATCC 25618 / H37Rv)) (UniProt P9WFW3). Also: in the data most compounds retested in dose-response had high values.
T1 sequence (whole entry): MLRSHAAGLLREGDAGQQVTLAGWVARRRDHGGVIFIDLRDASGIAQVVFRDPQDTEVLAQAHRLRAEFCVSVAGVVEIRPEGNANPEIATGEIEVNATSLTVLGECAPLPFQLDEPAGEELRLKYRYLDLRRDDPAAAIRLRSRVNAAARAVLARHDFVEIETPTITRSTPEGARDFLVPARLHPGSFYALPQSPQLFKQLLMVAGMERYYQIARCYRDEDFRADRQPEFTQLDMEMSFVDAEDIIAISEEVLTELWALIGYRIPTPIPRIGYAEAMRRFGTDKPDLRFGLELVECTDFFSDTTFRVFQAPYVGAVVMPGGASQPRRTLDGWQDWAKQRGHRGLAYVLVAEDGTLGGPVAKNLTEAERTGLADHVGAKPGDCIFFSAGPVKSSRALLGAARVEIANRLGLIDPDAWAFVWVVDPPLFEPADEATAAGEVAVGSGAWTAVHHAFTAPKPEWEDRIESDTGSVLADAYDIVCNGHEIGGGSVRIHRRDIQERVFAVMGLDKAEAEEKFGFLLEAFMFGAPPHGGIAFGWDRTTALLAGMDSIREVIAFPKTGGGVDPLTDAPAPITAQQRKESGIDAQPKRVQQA
Nature of the experiment: Assay for Asp RNA synthetase-1 from Mycobacterium tuberculosis. On the set-up: scale not given: direction of the effect not stated beside the values. It counts as functional. Conditions: 30 µM.

Experiment [2] deals with Shiga toxin 2 (Escherichia coli O157:H7) (UniProt P09385+P09386). Kind of experiment: E. coli 0.157:H7 Shiga Toxin SOP - stx2 screening assay. It is filed as functional. On the set-up: scale not given: direction of the effect not stated beside the values. Conditions: 30 µM.

With `CN(C)C[C@@H]1C[C@@H]2CN(C(=O)c3ccoc3)CC[C@@H]2N1CC1CC1`, the Percent Effect in experiment [1] was determined as 2.34%; in experiment [2], 8.89%.
Taken in the same sequence, the figures for `CNC(=O)CCc1cc(C)nc(C2CCCN2)c1` (stereo not given) were 0.0149% and -4.41%.
On to `COc1c(CNC(c2ccc(F)cc2)C(C)(C)C)c(C)nn1C` (stereo not given), for which the figures for the Percent Effect in experiment [1] and in experiment [2] were -1.59% and 40.7%, respectively.
On the same counts, the results for `COCCCNC(=O)N1CCCC(c2nncn2C)C1` (stereo not given) are 1.97% and 21.1%.
Regarding `CC(=O)N1CC(=O)N(c2cnn(C)c2)CC12CCN(CC1CC1)C2` (stereo not given), the Percent Effect in experiment [1] is 4.21%; in experiment [2] it was -23.2%.
On the same counts, the results for `CC(C)CNC(=O)c1ccc2nnc(C3CCN(S(C)(=O)=O)C3)n2c1` (stereo not given) are 3.22% and 3.22%.
`N#Cc1ccc(C(=O)N2CC[C@H]3[C@@H]2CCC(=O)N3c2cccnc2)cc1`: the results for the Percent Effect in experiment [1] and in experiment [2] were 2.4% and -9.02%, respectively.
Taken in the same sequence, the figures for `Cc1cc(CN(C)C(=O)NCC(C)N2CCc3ccccc32)no1` (stereo not given) were -1.27% and -6.14%.
Taken in the same sequence, the figures for `CN(C)C(=O)NC1COC2(CCN(C(=O)Nc3ccccc3)CC2)C1` (stereo not given) were 7.1% and -15.4%.
On the same counts, the results for `CC(C)C1CN(c2ncccn2)CCC(=O)N1Cc1ccc(F)cc1` (stereo not given) are 3.51% and 3.8%.
On to `Cc1noc(C2CCCCN2C(=O)NC2CCCC2)n1` (stereo not given), for which the Percent Effect was 5.06% in experiment [1] and -14.7% in experiment [2].
On the same counts, the results for `Cc1noc([C@H]2C[C@@H]3CCN(CC4CC4)C[C@H]3O2)n1` are 6.95% and -8.04%.
Taken in the same sequence, the figures for `CN(CCn1nc2ccccn2c1=O)CC(=O)NC1CC1` were -5.57% and -5.23%.
For the compound `COC[C@@]12CC[C@@H](N3CCOCC3)C[C@H]1CCN(c1ncccc1Cl)C2`, the Percent Effect was -2.31% in experiment [1] and 23% in experiment [2].
On the same counts, the results for `Cc1ccc(C(=O)N(C)Cc2cc(Br)cs2)c(=O)[nH]1` are 0.749% and -3.88%.
Taken in the same sequence, the figures for `Cn1c(C(F)(F)F)nn(CCNC(=O)c2cnc3ccccc3n2)c1=O` were -7.1% and -21.4%.
On to `CCc1noc(CN2CCCN(C(N)=O)CC2)n1`, for which the Percent Effect was -1.28% in experiment [1] and 5.08% in experiment [2].
On the same counts, the results for `CN(C)C(=O)[C@@H]1CCO[C@@H]2CCN(Cc3ccc4c(c3)OCO4)C[C@@H]21` are -0.534% and -27.6%.
On the same counts, the results for `COCCN1C(=O)CC(N2CCN(c3ccc(F)cc3)CC2)C1=O` (stereo not given) are 1.23% and -24.6%.
Taken in the same sequence, the figures for `COc1cccc(CN(C)S(=O)(=O)N2CCOCC2)c1` were -0.479% and 9.56%.
As to `CN(Cc1ccc(Cl)s1)C(=O)c1cccc(OCC(N)=O)c1`, the Percent Effect was -2.2% in experiment [1] and 0.368% in experiment [2].
Turning to `CCc1cc(NCc2ccccc2CN2CCCC2)n2ncnc2n1`, the Percent Effect is 7.58% in experiment [1] and -25.4% in experiment [2].
On the same counts, the results for `Cc1cccc(NC(=O)CNC(=O)Cn2ncc(Cl)c(Cl)c2=O)c1C` are 9.53% and -21.2%.
Taken in the same sequence, the figures for `CCc1nnc2n1CCN(C(=O)c1cc3ccc(F)cc3nc1C)C2` were 1.79% and 8.5%.
Taken in the same sequence, the figures for `Cc1ccc(CNC2CCN(CCc3ccncc3)CC2)cc1C` were -5.11% and -49.6%.
For the compound `CN(C)c1ccccc1C(=O)N1C[C@@H](CN2CCOCC2)[C@@H](CO)C1`, the Percent Effect in experiment [1] was -3.28%; in experiment [2], 10.2%.
On the same counts, the results for `O=C(Nc1ncn(CC(=O)N2CCCCCC2)n1)C1CCCO1` (stereo not given) are -0.233% and 29.5%.
Taken in the same sequence, the figures for `CCC(NC(=O)c1ccco1)c1ccccc1OCC(=O)N1CCCC1` (stereo not given) were 0.611% and -10.6%.
Regarding `Cn1ccc(C(=O)NCc2cccc(NC(=O)C3CCC3)c2)cc1=O`, the Percent Effect in experiment [1] was -0.879%; in experiment [2], -48%.
Taken in the same sequence, the figures for `COc1c(C2CCCN2C(=O)c2c[nH]c3ncccc23)c(C)nn1C` (stereo not given) were -1.25% and -20.6%.
As to `Cc1nn(CC(=O)N2CCN(c3ccncc3)CC2)c(C)c1Cl`, the Percent Effect was 0.15% in experiment [1] and -36.1% in experiment [2].
`CC(C)C(C)NC(=O)Nc1ccc(CS(C)(=O)=O)cc1` (stereo not given): the Percent Effect in experiment [1] was 3.12%; in experiment [2], -11.6%.
In the case of `Cc1nc2ccccc2nc1CN1CCCC1c1c(C)nn(C)c1C` (stereo not given), the Percent Effect is -5.6% in experiment [1] and -18.4% in experiment [2].
As to `Clc1cc(CN2CCCC2Cn2cncn2)c2ncccc2c1` (stereo not given), the Percent Effect is -0.0583% in experiment [1] and 6.1% in experiment [2].
On the same counts, the results for `O=C(C1SCCc2sccc21)N1CCN(CCO)CC1` (stereo not given) are -0.774% and 24.8%.
As for `COc1ncccc1C(=O)N1CCn2c(COCC3CC3)cnc2C1C` (stereo not given), the Percent Effect was -2.76% in experiment [1] and 6.35% in experiment [2].
Taken in the same sequence, the figures for `O=C(CC1CN(Cc2ccccc2)CCO1)NC1CCCC1` (stereo not given) were -3.53% and 1.42%.
As to `Cc1cnc(C(=O)N2CCCN(Cc3csc(C)n3)CC2)cn1`, the results for the Percent Effect in experiment [1] and in experiment [2] were -0.524% and -41.5%, respectively.
Taken in the same sequence, the figures for `CCOCCCC(=O)NCCC(=O)N1CCN(c2ccccn2)CC1` were 0.809% and -65.6%.
Taken in the same sequence, the figures for `CCn1cc(NC(=O)NCc2ccc3c(c2)OCCO3)cn1` were 1.48% and -43.3%.
In the case of `Cc1cc2n(n1)CC(CNCc1cnn(-c3ccccc3)c1)CN2` (stereo not given), the Percent Effect in experiment [1] is -1.15%; in experiment [2] it was 7.05%.
With `O=C(NCC1CC1)Nc1cccc(N2CCN(CC3CC3)CC2)c1`, the Percent Effect is -1.59% in experiment [1] and -38.1% in experiment [2].
As for `COc1ncccc1NC(=O)C1CC(=O)N(Cc2ccccn2)C1` (stereo not given), the figures for the Percent Effect in experiment [1] and in experiment [2] were 1.2% and -0.103%, respectively.
On the same counts, the results for `CCN(C)c1ncnc2c1CCN(Cc1ccc(OC)cc1)CC2` are 7% and 4.46%.
Taken in the same sequence, the figures for `CCCOc1cc(CNC(=O)Nc2cccnc2N2CCCC2)ccn1` were 1.75% and -9.71%.
On the same counts, the results for `Fc1ccc(CN2CCCC(c3nnc(-c4cnccn4)o3)C2)cc1F` (stereo not given) are 2.55% and -5.16%.
`CC(Cn1ccnc1)NC(=O)NCCNC(=O)C(C)C` (stereo not given): the Percent Effect in experiment [1] came out at 1.08%; in experiment [2], 11.8%.
On the same counts, the results for `Fc1ccc(CN2CCC(c3n[nH]c4nccnc34)CC2)cc1F` are 0.372% and -8.59%.
Taken in the same sequence, the figures for `COc1ncccc1CN1Cc2nnn(C)c2C(COCC2CC2)C1` (stereo not given) were 4.09% and -10.1%.
Taken in the same sequence, the figures for `CCCS(=O)(=O)NCc1cccnc1OCC` were -1.52% and -6.28%.

Source of the values: ChEMBL document CHEMBL3988442, “University of Dundee, Small-Polar-MMV Screening Library” (2021).
